The panel holds about 83,000 compounds, 20% with a hit somewhere; the sample as a whole holds those more often.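 Percent growth is the endpoint: 0 to 100 indicates growth inhibition (40 means 60% inhibition), 0 means no net growth, and negative values indicate cell death.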 A number with no mark means an inactive call. Active and inactive are the calls of the source. The calls were made as follows: active = growth percent below 10; inactive = the rest.

This assay deals with MDA-MB-468 breast. Kind of assay: NCI-60 one-dose screen, 48 h (100 = growth as untreated, 0 = no growth, -100 = all killed). To be noted: 10 µM.
In the case of `CN1CCN(c2ccc(Nc3nc(N4CCN(S(=O)(=O)c5ccc(F)cc5)CC4)c4sccc4n3)cc2)CC1`, the growth was -96.7% (active). Turning to `CCCCCc1ccc(S(=O)(=O)Nc2cc(-c3csc(N(C)C(C)=O)n3)ccc2N2CCN(C)CC2)cc1`, the growth was 14.1%. Turning to `CN1CCN(c2ccc(Nc3nc(NCCCNC(=O)C4CCCCC4)c4sccc4n3)cc2)CC1`, the growth is 49.1%. With `N[C@@H](CSSC[C@H](N)C(=O)Nc1ccc(OCC2CCCC2)cc1)C(=O)Nc1ccc(OCC2CCCC2)cc1`, the growth was -93.4% (active). Turning to `COc1ccc2nc(Cl)c(-c3cc(-c4ccccc4)nc(=O)[nH]3)cc2c1`, the growth is 28.5%. For the compound `O=C(Nc1ccc(OCc2ccccc2)cc1)Nc1ccc(Cl)c(C(F)(F)F)c1`, the growth was -36% (active).

Consider `COc1ccc2[nH]c(O)c(N=NC(=O)COc3ccc(NC(=O)Nc4ccc(Cl)cc4)cc3)c2c1`, for which the growth was -52.3% (active). Consider `Cc1cc2c(c(O)c1Br)-c1ncoc1C(=O)[C@]1(C)CC[C@H](C(C)C)[C@H]21`, for which the growth was 20.3%. `CCN1CCN(c2ccc(NC(=O)Nc3ccc4c(c3F)CCN4c3ccnc(C(=O)NC)c3)cc2C(F)(F)F)CC1`: the growth is 98.9%. Regarding `O=C1Nc2ccc(F)cc2/C1=C/c1cccc(OCc2ccccc2)c1`, the growth is -22.3% (active). With `Cc1ccc(NC(=O)c2ccc(-n3c(=O)[nH]c4ccccc4c3=O)cc2)cc1`, the growth is 82.2%.

For `O=C(Nc1ccncc1)c1ccc(-n2c(=O)[nH]c3ccccc3c2=O)cc1`, the growth is 69.6%. The result for `Cc1ccc(-c2cc(-c3cc4ccccc4nc3Cl)[nH]c(=S)n2)cc1` reads 11.7%; that for `O=C(c1ccc(Cl)cc1)C1[C@H](c2ccc(Br)cc2)[C@@H](c2ccccc2)NC12C(=O)Nc1ccc(Cl)cc12` (some centres undefined), -90% (active).

For `O=C(O)CCCCCCCCCCN1C(=O)/C(=C/c2cnc(-c3ccc(Cl)cc3)s2)SC1=S`, the growth was 52.3%. Consider `CN1CCN(c2ccc(Nc3nc(N4CCN(S(=O)(=O)c5ccc(Cl)cc5)CC4)c4sccc4n3)cc2)CC1`, for which the growth is -96.7% (active). Turning to `CN1CCN(c2ccc(C(=O)/C=C/c3cc(Br)ccc3F)cc2)CC1`, the growth is -13.3% (active).

Take `O=c1nc(-c2ccccc2)cc(-c2cc3ccccc3nc2Cl)[nH]1`: the growth was 17.2%.

With `CC1=C2C(=C[C@@](C)(CO)[C@@H]2O)/C(=N\N)[C@](C)(O)C12CC2`, the growth was -90.8% (active).

As to `O=C(c1ccc(O)cc1)C1[C@H](c2ccc(Br)cc2)[C@@H](c2ccccc2)NC12C(=O)Nc1ccc(Br)cc12` (some centres undefined), the growth is -54% (active).

Take `COc1ccc(C=CC(=O)c2ccc(-n3c(C)nc4c(cnn4-c4ccccc4)c3=O)cc2)cc1`: the growth is 11.3%. Consider `O=C(c1ccc(O)cc1)C1[C@H](c2ccccc2Br)[C@@H](c2ccccc2)NC12C(=O)Nc1ccc(Cl)cc12` (some centres undefined), for which the growth was -47.1% (active). In the case of `O=C(c1ccccc1)n1ccc(-c2cc3cc(Br)ccc3oc2=O)n1`, the growth is -25.9% (active). Turning to `C#Cc1ccc(S(=O)(=O)Nc2cccc(-c3csc(NC(C)=O)n3)c2)cc1`, the growth was 37.9%. Consider `O=C(N/N=C/c1ccc(-c2cccc([N+](=O)[O-])c2)o1)c1[nH]c2ccc(Br)cc2c1-c1ccccc1`, for which the growth was -3.87% (active).

On to `O=C(Nc1nc2ccc([N+](=O)[O-])cc2s1)Nc1cc(Cl)ccc1I`, for which the growth is -43.5% (active). For `C=C(c1ccc(OC)c(N)c1)c1cc(C)nc2ccccc12`, the growth was -16.3% (active). For the compound `CNC(=O)c1cccc(N2CCc3c2ccc(NC(=O)Nc2ccc(N4CCN(C)CC4)c(C(F)(F)F)c2)c3F)c1`, the growth was 90.4%. With `COc1ccc([C@H]2C(C(=O)c3ccc(Cl)cc3)C3(N[C@@H]2c2ccccc2)C(=O)Nc2ccc(Br)cc23)cc1` (some centres undefined), the growth is -7.76% (active). For the compound `CN1CCN(Cc2ccc(C(=O)Nc3cccc(Nc4ccc5cc(O)ccc5n4)c3)cc2C(F)(F)F)CC1`, the growth was -89.4% (active). With `Brc1ccc(/C=N/Nc2ncnc3sc4c(c23)CCN(Cc2ccccc2)C4)cc1`, the growth is -7.6% (active). Consider `COc1ccc(C(C)=C(c2ccc(OCCCN(C)C)cc2)c2ccc(OCCCN(C)C)cc2)cc1`, for which the growth was -88% (active).

On to `C=C(C)[C@@H]1CC[C@]2(C(=O)OC)CC[C@]3(C)[C@H](CC[C@@H]4[C@@]5(C)CC[C@H](N)C(C)(C)[C@@H]5CC[C@]43C)[C@@H]12`, for which the growth was -97.2% (active). As for `CS(=O)(=O)Nc1ccc(-c2ccc3c(c2)ncn3-c2ccc(NC(=O)Nc3ccc(Br)cc3)cc2)cc1`, the growth was -10.7% (active).

The values are drawn from PubChem BioAssay (NCI).
